Experimental data taken from PubChem BioAssay (Tox21).
Results filed as inconclusive are left out. Active and inactive are the calls of the source. Calls follow the shape of the dose curve; as a rule, active = well fitted activation curve with a large enough effect in the repeat runs; inconclusive = weak or mixed curves; inactive = no such curve, though single readings can be large or run the other way.

Target: Aryl hydrocarbon receptor (Homo sapiens) (UniProt P35869)
Assay: qHTS assay to identify small molecule that activate the aryl hydrocarbon receptor (AhR) signaling pathway (AID 743085); also: nearly all actives have a fitted effect of over 15% in size;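 as to activation: HG2L7.5c1 human HepG2 liver cells with stably integrated DRE-driven firefly reporter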
Settings: HepG2 AhR-luc (HG2L7.5c1), luciferase, 24 h; series mostly up to 70.3 µM; activation: at the top concentration
Description: U.S. Tox21 Program National Center for Advancing Translational Sciences [NCATS] NIH Chemical Genomics Center [NCGC] U.S. Environmental Protection Agency [EPA] National Institutes of Environmental Health Sciences [NIEHS] National Toxicology Program [NTP] U.S. Food and Drug Administration [FDA] Tox21 Assay overview: The Aryl hydrocarbon Receptor (AhR), a member of the family of basic helix-loop-helix transcription factors, is crucial to adaptive responses to environmental changes. AhR mediates cellular responses to environmental pollutants such as aromatic hydrocarbons through induction of phase I and II enzymes but also interacts with other nuclear receptor signaling pathways. A cell based HepG2-AhR-luc assay (HG2L7.5c1 cell line, developed by Dr. Michael S. Denison, University of California at Davis, was used to assess the activation of AhR. HepG2 (human hepatocellular carcinoma) cells were stably transfected with an Ah receptor-responsive firefly luciferase reporter gene plasmid containing 20 dioxin responsive elements and luciferase reporter gene. Increased luciferase activity can be used to identify the compounds that induce AhR activation.
Tox21 Assay Protocol Summary: 4000 cells in 5 uL/well were dispensed into white wall/solid bottom 1536-well plates using a Multidrop Combi (Thermo Fisher Scientific Inc., Waltham, MA) dispenser. After the assay plates were incubated at 37C for 5 h, 23 nL of compound or DMSO vehicle was transferred to the assay plates by a pintool station (Kalypsys, San Diego, CA). The plates were incubated at 37C for 24 hr. After 1 ul/well of CellTiter-Fluor reagent (Promega, Madison, WI) was added into the assay plates using a Flying Reagent Dispenser (FRD) (Aurora Discovery, CA), the assay plates were incubated at 37C for 30 min. The fluorescence intensity in the plates was measured using a ViewLux plate reader (PerkinElmer, Shelton, CT), followed by the addition of 4 uL of ONE-Glo Luciferase Assay reagent (Promega) using an FRD (Aurora Discovery). After the assay plates were incubated at room temperature for 30 min, luminescence intensity was measured using a ViewLux plate reader (Perkin Elmer).
% is scaled to controls: 0 for no effect and ±100 for the full control effect; potency is read from the fitted curve at half-maximal effect.

Chain of Aryl hydrocarbon receptor (Homo sapiens) (P35869 whole entry, looked up): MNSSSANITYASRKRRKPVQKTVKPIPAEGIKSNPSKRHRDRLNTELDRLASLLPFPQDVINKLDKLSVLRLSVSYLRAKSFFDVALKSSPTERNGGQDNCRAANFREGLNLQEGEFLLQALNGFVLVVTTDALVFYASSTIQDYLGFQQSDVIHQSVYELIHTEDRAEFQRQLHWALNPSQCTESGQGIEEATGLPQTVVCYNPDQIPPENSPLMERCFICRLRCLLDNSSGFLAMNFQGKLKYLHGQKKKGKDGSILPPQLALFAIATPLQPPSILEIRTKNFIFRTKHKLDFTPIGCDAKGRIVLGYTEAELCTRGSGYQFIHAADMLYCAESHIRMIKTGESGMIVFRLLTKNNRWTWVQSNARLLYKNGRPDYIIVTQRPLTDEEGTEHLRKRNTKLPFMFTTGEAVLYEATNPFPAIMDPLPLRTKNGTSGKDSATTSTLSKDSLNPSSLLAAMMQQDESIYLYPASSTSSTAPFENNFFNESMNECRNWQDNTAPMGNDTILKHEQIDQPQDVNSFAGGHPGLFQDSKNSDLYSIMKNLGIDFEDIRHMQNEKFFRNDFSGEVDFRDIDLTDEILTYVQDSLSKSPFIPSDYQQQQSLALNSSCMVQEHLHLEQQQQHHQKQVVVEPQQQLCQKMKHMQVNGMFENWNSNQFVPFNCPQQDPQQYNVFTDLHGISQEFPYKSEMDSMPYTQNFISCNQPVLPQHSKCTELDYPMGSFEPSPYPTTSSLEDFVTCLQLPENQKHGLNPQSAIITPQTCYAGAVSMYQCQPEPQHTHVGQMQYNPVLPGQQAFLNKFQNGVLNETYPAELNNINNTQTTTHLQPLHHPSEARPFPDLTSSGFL

Row | Compound | activation | Potency
1 | CC(C)(CO)[N+](=O)[O-] | -0.328% (inactive) | 
2 | CN(C)c1ccc(C(c2ccccc2)c2ccc(N(C)C)cc2)cc1 | -0.858% (inactive) | 
3 | CCOC(=O)COC(=O)c1cc(Oc2ccc(C(F)(F)F)cc2Cl)ccc1[N+](=O)[O-] | -1.37% (inactive) | 
4 | CCCCCCCCCCCCN1CCCCCC1=O | -0.591% (inactive) | 
5 | CCCCCCCCO[C@@H]1O[C@H](CO)[C@@H](O)[C@H](O)[C@H]1O | -0.324% (inactive) | 
6 | CC1=CC[C@H](C(C)C)C=C1 | 1.62% (inactive) | 
7 | C/C=C/C(=O)CC | -0.102% [at 18.2 µM] (inactive) | 
8 | Nc1cccc(S(=O)(=O)c2cccc(N)c2)c1 | 4.26% (inactive) | 
9 | C1CCCNCCC1 | 0.774% (inactive) | 
10 | C/C(=C(\CCOP(=O)(O)O)SC(=O)c1ccccc1)N(C=O)Cc1cnc(C)nc1N | 0.163% [at 32.5 µM] (inactive) | 
11 | CCNc1cc(O)ccc1C |  | 30.3 µM (active)
12 | CCc1c(C(=O)NN2CCCCC2)nn(-c2ccc(Cl)cc2Cl)c1-c1ccc(Br)cc1 | -0.336% (inactive) | 
13 | CCCCC(CC)COC(=O)COc1ccc(Cl)cc1Cl (stereo not given) | 2.19% [at 95 µM] (inactive) | 
14 | CCOc1ccc(N=Nc2ccc(/C=C/c3ccc(N=Nc4ccc(OCC)cc4)cc3S(=O)(=O)O)c(S(=O)(=O)O)c2)cc1 | -0.817% (inactive) | 
15 | CCCCC(CC)COC(=O)CCCCCCCCC(=O)OCC(CC)CCCC (stereo not given) | -0.446% (inactive) | 
16 | CC(C)=CCC/C(C)=C/CC/C(C)=C/CO | 0.638% (inactive) | 
17 | Cc1cccc(C)c1OCC(=O)N[C@@H](Cc1ccccc1)[C@@H](O)C[C@H](Cc1ccccc1)NC(=O)[C@H](C(C)C)N1CCCNC1=O | 7.47% (inactive) | 
18 | Nc1c(CC(=O)O)cccc1C(=O)c1ccc(Br)cc1 | 4.18% (inactive) | 
19 | O=C(Nc1ccccc1)c1ccccc1O |  | 21.7 µM (active)
20 | O=C(O)c1ccc(-n2nc(-c3ccccc3O)nc2-c2ccccc2O)cc1 | -0.602% (inactive) | 

Row | Compound | activation | Potency
21 | CN1CCC(=C2c3ccccc3Sc3ccccc32)CC1 | -7.62% (inactive) | 
22 | COc1ccc(-c2nc3ccc(C4=NNC(=O)CC4C)cc3[nH]2)cc1 (stereo not given) |  | 11.9 µM (active)
23 | c1ccc(-c2ccccn2)nc1 | 2.31% (inactive) | 
24 | COC(C)(C)CCO | -0.425% (inactive) | 
25 | CNCCCN1c2ccccc2CCc2ccccc21 | -1.3% [at 32.5 µM] (inactive) | 
26 | CCCCCCCCCOS(=O)(=O)O | 6.33% (inactive) | 
27 | COC(C)OC | 0.0012% (inactive) | 
28 | CCCCCCCN | -0.805% [at 95 µM] (inactive) | 
29 | CCCCCCCC/C=C\CCCCCCCC(=O)OCC | -0.581% (inactive) | 
30 | CCCCO |  | inactive
31 | CCOC(=O)Cc1cccc2ccccc12 | -0.38% (inactive) | 
32 | CCCCC1=NC2(CCCC2)C(=O)N1Cc1ccc(-c2ccccc2-c2nn[nH]n2)cc1 | -1.6% (inactive) | 
33 | Nc1ccc(S(=O)(=O)Nc2ccccc2)cc1 | 1.82% (inactive) | 
34 | CC(=O)[O][Al][O]C(C)=O |  | inactive
35 | C=CCOc1ccccc1OCC(O)CNC(C)C (stereo not given) | 0.202% [at 32.5 µM] (inactive) | 
36 | CCCCC(CC)CN1C(=O)C2C3C=CC(C3)C2C1=O (stereo not given) | -0.0828% (inactive) | 
37 | CC(=O)[O][Al] | -0.318% [at 95 µM] (inactive) | 
38 | CCCCNc1ccc(C(=O)OCCOCCOCCOCCOCCOCCOCCOCCOCCOC)cc1 | -0.664% [at 32.5 µM] (inactive) | 
39 | NC(=O)C(c1ccccc1)(c1ccccc1)[C@@H]1CCN(CCc2ccc3c(c2)CCO3)C1 | 6.21% (inactive) | 
40 | Cc1cccc(Nc2ccccc2)c1 | 5.11% (inactive) | 
